Measured values reported in PubChem BioAssay AID1159580 (chemical genetic matrix, 2015).
In all, about 5,500 compounds went through this assay and about 2,000 (36%) were called active. Inconclusive results (about 18%) are left out. This is one part of the list. A number with no mark means an inactive call. Rule as the data show it: active = normalized growth mostly below about 0.91 (no sharp cut-off); inconclusive = no clear call, values can overlap the other calls; inactive = mostly above about 0.92.

Assay: chemical genetic growth profiling, strain panel (AID 1159580);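 also: tested at 20 µM; growth read once vehicle control cultures reached saturation at 30 °C; 1 = growth at the plate median or of vehicle wells; lower values mean less growth of the strain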
Conditions: S. cerevisiae deletion strains, growth OD

CN(C)CCOc1ccc(/C(=C(/CCCl)c2ccccc2)c2ccccc2)cc1
normalized growth (locus YAL021C, strain ccr4, active compounds read low): 0.0628 (active)
normalized growth (locus YAL026C, strain drs2, active compounds read low): 0.0599 (active)
normalized growth (locus YAL030W, strain snc1, active compounds read low): 0.0605 (active)
normalized growth (locus YBL061C, strain skt5, active compounds read low): 0.0647 (active)
normalized growth (locus YBR009C, strain hhf1, active compounds read low): 0.0629 (active)
normalized growth (locus YBR023C, strain chs3, active compounds read low): 0.0684 (active)
normalized growth (locus YBR171W, strain sec66, active compounds read low): 0.1 (active)
normalized growth (locus YBR231C, strain swc5, active compounds read low): 0.0672 (active)
normalized growth (locus YBR279W, strain paf1, active compounds read low): 0.0678 (active)
normalized growth (locus YCL011C, strain gbp2, active compounds read low): 0.0647 (active)
normalized growth (locus YCL016C, strain dcc1, active compounds read low): 0.0711 (active)
normalized growth (locus YCL061C, strain MRC1, active compounds read low): 0.107 (active)
normalized growth (locus YCL069W, strain vba3, active compounds read low): 0.071 (active)
normalized growth (locus YCR088W, strain abp1, active compounds read low): 0.0709 (active)
normalized growth (locus YDL005C, strain med2, active compounds read low): 0.0725 (active)
normalized growth (locus YDL040C, strain nat1, active compounds read low): 0.0985 (active)
normalized growth (locus YDR001C, strain nth1, active compounds read low): 0.0873 (active)
normalized growth (locus YDR069C, strain doa4, active compounds read low): 0.0653 (active)
normalized growth (locus YDR137W, strain rgp1, active compounds read low): 0.0958 (active)
normalized growth (locus YDR159W, strain sac3, active compounds read low): 0.0868 (active)
normalized growth (locus YDR195W, strain ref2): 0.126 (active)
normalized growth (locus YDR297W, strain sur2, active compounds read low): 0.0624 (active)
normalized growth (locus YDR334W, strain swr1, active compounds read low): 0.0691 (active)
normalized growth (locus YDR335W, strain msn5, active compounds read low): 0.0647 (active)
normalized growth (locus YDR392W, strain spt3, active compounds read low): 0.0935 (active)
normalized growth (locus YEL003W, strain gim4, active compounds read low): 0.0736 (active)
normalized growth (locus YEL037C, strain rad23, active compounds read low): 0.0691 (active)
normalized growth (locus YEL061C, strain CIN8 (second series), active compounds read low): 0.0848 (active)
normalized growth (locus YER015W, strain faa2, active compounds read low): 0.0621 (active)
normalized growth (locus YER016W, strain bim1, active compounds read low): 0.0811 (active)
normalized growth (locus YER111C, strain swi4, active compounds read low): 0.0861 (active)
normalized growth (locus YER155C, strain BEM2 (second series), active compounds read low): 0.107 (active)
normalized growth (locus YFR010W, strain ubp6, active compounds read low): 0.069 (active)
normalized growth (locus YGL167C, strain pmr1, active compounds read low): 0.0724 (active)
normalized growth (locus YGL173C, strain kem1, active compounds read low): 0.0697 (active)
normalized growth (locus YGL227W, strain vid30, active compounds read low): 0.0851 (active)
normalized growth (locus YGL240W, strain doc1, active compounds read low): 0.0984 (active)
normalized growth (locus YGL253W, strain hxk2, active compounds read low): 0.0578 (active)
normalized growth (locus YHR013C, strain ard1, active compounds read low): 0.111 (active)
normalized growth (locus YHR027C, strain rpn1, active compounds read low): 0.063 (active)
normalized growth (locus YHR030C, strain SLT2, active compounds read low): 0.711 (active)
normalized growth (locus YHR079C, strain IRE1, active compounds read low): 0.837 (active)
normalized growth (locus YHR142W, strain chs7, active compounds read low): 0.0764 (active)
normalized growth (locus YJL092W, strain hpr5, active compounds read low): 0.0832 (active)
normalized growth (locus YJL095W, strain BCK1 (second series), active compounds read low): 0.0582 (active)
normalized growth (locus YJL095W, strain BCK1, active compounds read low): 0.648 (active)
normalized growth (locus YJL115W, strain asf1, active compounds read low): 0.118 (active)
normalized growth (locus YJL129C, strain trk1, active compounds read low): 0.0917 (active)
normalized growth (locus YJL154C, strain vps35, active compounds read low): 0.0755 (active)
normalized growth (locus YJL164C, strain tpk1, active compounds read low): 0.0629 (active)
normalized growth (locus YJL166W, strain qcr8, active compounds read low): 0.0637 (active)
normalized growth (locus YJL187C, strain SWE1, active compounds read low): 0.0638 (active)
normalized growth (locus YJR066W, strain TOR1, active compounds read low): 0.819 (active)
normalized growth (locus YKL160W, strain elf1, active compounds read low): 0.079 (active)
normalized growth (locus YKR026C, strain gcn3, active compounds read low): 0.106 (active)
normalized growth (locus YKR091W, strain srl3, active compounds read low): 0.0783 (active)
normalized growth (locus YLL001W, strain dnm1, active compounds read low): 0.0676 (active)
normalized growth (locus YLL026W, active compounds read low): 0.0624 (active)
normalized growth (locus YLL041C, strain sdh2, active compounds read low): 0.0691 (active)
normalized growth (locus YLR027C, strain aat2, active compounds read low): 0.0598 (active)
normalized growth (locus YLR113W, strain HOG1, active compounds read low): 0.791 (active)
normalized growth (locus YLR221C, strain rsa3, active compounds read low): 0.0691 (active)
normalized growth (locus YLR258W, strain gsy2, active compounds read low): 0.0661 (active)
normalized growth (locus YLR262C, strain YPT6 (second series), active compounds read low): 0.0861 (active)
normalized growth (locus YLR320W, strain mms22, active compounds read low): 0.0789 (active)
normalized growth (locus YLR342W, strain FKS1, active compounds read low): 0.0712 (active)
normalized growth (locus YLR357W, strain rsc2, active compounds read low): 0.148 (active)
normalized growth (locus YLR370C, strain arc18, active compounds read low): 0.0617 (active)
normalized growth (locus YLR384C, strain iki3, active compounds read low): 0.078 (active)
normalized growth (locus YML120C, strain ndi1, active compounds read low): 0.0751 (active)
normalized growth (locus YMR058W, strain fet3, active compounds read low): 0.064 (active)
normalized growth (locus YMR125W, strain sto1, active compounds read low): 0.0872 (active)
normalized growth (locus YMR129W, active compounds read low): 0.0788 (active)
normalized growth (locus YMR205C, strain PFK2, active compounds read low): 0.0858 (active)
normalized growth (locus YMR231W, strain pep5, active compounds read low): 0.0638 (active)
normalized growth (locus YNL071W, strain lat1, active compounds read low): 0.0628 (active)
normalized growth (locus YNL183C, strain NPR1, active compounds read low): 0.85
normalized growth (locus YNL209W, strain ssb2, active compounds read low): 0.0599 (active)
normalized growth (locus YNL248C, strain rpa49, active compounds read low): 0.166 (active)
normalized growth (locus YNL322C, strain KRE1 (second series), active compounds read low): 0.433 (active)
normalized growth (locus YNR049C, strain mso1, active compounds read low): 0.0725 (active)
normalized growth (locus YOR001W, strain rrp6, active compounds read low): 0.0831 (active)
normalized growth (locus YOR070C, strain gyp1, active compounds read low): 0.0593 (active)
normalized growth (locus YOR080W, strain dia2, active compounds read low): 0.0814 (active)
normalized growth (locus YOR083W, strain WHI5, active compounds read low): 0.0673 (active)
normalized growth (locus YOR106W, strain vam3, active compounds read low): 0.117 (active)
normalized growth (locus YOR231W, strain MKK1, active compounds read low): 0.791 (active)
normalized growth (locus YOR265W, strain rbl2, active compounds read low): 0.0684 (active)
normalized growth (locus YOR270C, strain vph1, active compounds read low): 0.0918 (active)
normalized growth (locus YOR290C, strain snf2, active compounds read low): 0.0929 (active)
normalized growth (locus YPL051W, strain arl3, active compounds read low): 0.0673 (active)
normalized growth (locus YPL078C, strain atp4, active compounds read low): 0.0865 (active)
normalized growth (locus YPL106C, strain sse1, active compounds read low): 0.1 (active)
normalized growth (locus YPL240C, strain hsp82, active compounds read low): 0.0664 (active)
normalized growth (locus YPL256C, strain CLN2, active compounds read low): 0.835
